Results as given in PubChem BioAssay (EPA / NIEHS).
Results filed as inconclusive are left out. Calls of active or inactive are those of the source. The calls were made as follows, unless noted: active = hit-call score of the fitted dose curve at least 0.9, where 1 is the maximum; inactive = score below 0.9.

Molecular target: Cellular tumor antigen p53 (Homo sapiens) (UniProt P04637)
Assay: ATG_p53_CIS: Attagene CIS-FACTORIAL HepG2 Assay for human p53 Transcription Factor (AID 2282994)
Settings: HepG2 p53 cis-element reporter, Attagene mRNA; actives raise or lower the signal
Method in brief: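 HepG2 cells transiently transfected with multiplexed cis-regulated reporter transcription units read endogenous TF activity. After 24 h compound exposure, reporter mRNA was quantified by RT-PCR, fluorescent labelling, HpaI digestion and capillary electrophoresis; bidirectional fits versus DMSO baseline.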

Chain of Cellular tumor antigen p53 (Homo sapiens) (P04637 whole entry, looked up): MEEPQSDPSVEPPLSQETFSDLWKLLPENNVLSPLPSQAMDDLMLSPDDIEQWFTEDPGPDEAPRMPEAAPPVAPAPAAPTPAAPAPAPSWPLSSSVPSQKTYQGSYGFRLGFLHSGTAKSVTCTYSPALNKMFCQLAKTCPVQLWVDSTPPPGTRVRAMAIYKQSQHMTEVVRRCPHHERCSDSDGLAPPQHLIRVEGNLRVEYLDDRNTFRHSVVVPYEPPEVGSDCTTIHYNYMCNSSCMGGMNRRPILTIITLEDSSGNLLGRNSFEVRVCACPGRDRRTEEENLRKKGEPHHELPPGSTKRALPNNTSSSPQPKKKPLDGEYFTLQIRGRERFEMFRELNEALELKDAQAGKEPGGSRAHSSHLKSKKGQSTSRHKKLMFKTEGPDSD

Row | Structure (SMILES) | outcome | AC50
1 | O=C(O)c1cc(I)cc(I)c1I | inactive | 
2 | C=CCCl | inactive | 
3 | COCCl | inactive | 
4 | COc1ccc(N)cc1 | inactive | 
5 | CC1(C)[C@H](/C=C2\CCSC2=O)[C@@H]1C(=O)OCc1coc(Cc2ccccc2)c1 | inactive | 
6 | Nc1cccnc1 | inactive | 
7 | N#CCC#N | inactive | 
8 | C=CCN=C=S | inactive | 
9 | Brc1ccc(Br)cc1 | inactive | 
10 | C[CH2][Hg][S]c1ccccc1C(=O)O | inactive | 
11 | O=S(=O)(F)C(F)(F)C(F)(F)C(F)(F)C(F)(F)F | inactive | 
12 | CCOC(=O)OC1=C(c2cc(C)ccc2C)C(=O)NC12CCC(OC)CC2 (configuration not stated) | inactive | 
13 | O=C(CCl)Nc1ccccc1 |  | 7.86 µM (active)
14 | C[C@H]1C(=O)O[C@@H]2CCN3CC=C(COC(=O)[C@](C)(O)[C@]1(C)O)[C@H]23 | inactive | 
15 | CCOP(=O)(OCC)SCCSCC | inactive | 
16 | COC(=O)c1cc(Oc2ccc(Cl)cc2Cl)ccc1[N+](=O)[O-] | inactive | 
17 | Clc1cc(C(Cl)(Cl)Cl)cnc1Cl |  | 14.7 µM (active)
18 | N#Cc1ccccc1Cl | inactive | 
19 | C#CCO | inactive | 
20 | C=CC(=O)OCC(COC(=O)C=C)(COC(=O)C=C)COC(=O)C=C |  | 8.93 µM (active)

Row | Structure (SMILES) | outcome | AC50
21 | CCCCOC(C)=O | inactive | 
22 | N#Cc1ccncc1 | inactive | 
23 | OC[P+](CO)(CO)CO | inactive | 
24 | N#CCCC(Br)(C#N)CBr (configuration not stated) |  | 52.8 µM (active)
25 | c1csc(-c2ccc(-c3cccs3)s2)c1 | inactive | 
26 | OC(Cc1ccccc1Cl)(Cn1cncn1)C1(Cl)CC1 (configuration not stated) |  | 30 µM (active)
27 | C=CC(=O)[O][Sn]([CH2]CCC)([CH2]CCC)[CH2]CCC | inactive | 
28 | O=C1C=CC(=O)c2ccccc21 | inactive | 
29 | CN(C)c1ccc(N=O)cc1 |  | 44.6 µM (active)
30 | CCCCCCCCCCCCCCC(Br)C(=O)O (configuration not stated) | inactive | 
31 | O=S1(=O)OC(c2cc(Br)c(O)c(Br)c2)(c2cc(Br)c(O)c(Br)c2)c2ccccc21 |  | 126 µM (active)
32 | Cc1ccccc1OP(=O)(Oc1ccccc1)Oc1ccccc1 | inactive | 
33 | Brc1c(Br)c(Br)c(Oc2c(Br)c(Br)c(Br)c(Br)c2Br)c(Br)c1Br | inactive | 
34 | COP(=S)(OC)Oc1cc(Cl)c(I)cc1Cl |  | 52.6 µM (active)
35 | O=C1c2ccccc2C(=O)C1C(=O)C(c1ccccc1)c1ccc(Cl)cc1 (configuration not stated) | inactive | 
36 | c1cc[c]([Sb]([c]2ccccc2)[c]2ccccc2)cc1 | inactive | 
37 | COc1ccc([N+](=O)[O-])cc1O | inactive | 
38 | O=C(Nc1ccc(Br)cc1)c1cc(Br)cc(Br)c1O |  | 100 µM (active)
39 | CCCCCCCCCCCCN(C)C |  | 33.4 µM (active)

Read-out: not listed separately
Assay: BSK_3C_TissueFactor: BioMAP Diversity Plus: 3C Assay for Tissue Factor Biomarker Activity (AID 2282997)
Settings: BioMAP 3C HUVEC, tissue factor biomarker readout; actives raise or lower the signal
Method in brief: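 ELISA read-out of Tissue Factor levels on human umbilical vein endothelium collected 24 h after chemical dosing. Gain or loss of signal was fitted relative to DMSO.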

Row | Structure (SMILES) | outcome | AC50
40 | CCOP(=O)(OCC)SCCSCC | inactive | 
41 | N#CCCC(Br)(C#N)CBr (configuration not stated) |  | 7.47 µM (active)
42 | OC(Cc1ccccc1Cl)(Cn1cncn1)C1(Cl)CC1 (configuration not stated) | inactive | 
43 | O=C1C=CC(=O)c2ccccc21 |  | 1.93 µM (active)
44 | Cc1ccccc1OP(=O)(Oc1ccccc1)Oc1ccccc1 |  | 20 µM (active)
45 | CCCCCCCCCCCCN(C)C | inactive | 

Molecular target: human Peroxisome Proliferator-activated Receptor alpha (PPARa), PPARA (gene 5465) (UniProt Q07869)
Assay: ATG_PPARa_TRANS: Attagene TRANS-FACTORIAL HepG2 Assay for human Peroxisome Proliferator-activated Receptor alpha (PPARa) (AID 2283001; active = hit-call score of the fitted dose curve at least 0.9, where 1 is the maximum;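 as to AC50: potency for gain of reporter signal over DMSO so agonist or activator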)
Settings: not given
Method in brief: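 Measures transcriptional activity of an exogenous chimeric PPARa-Gal4 protein in transiently transfected HepG2 cells after 24 h dosing. Reporter mRNA quantified via RT-PCR and capillary electrophoresis; DMSO served as negative control.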

Chain of human Peroxisome Proliferator-activated Receptor alpha (PPARa), PPARA (gene 5465) (Q07869 whole entry, looked up): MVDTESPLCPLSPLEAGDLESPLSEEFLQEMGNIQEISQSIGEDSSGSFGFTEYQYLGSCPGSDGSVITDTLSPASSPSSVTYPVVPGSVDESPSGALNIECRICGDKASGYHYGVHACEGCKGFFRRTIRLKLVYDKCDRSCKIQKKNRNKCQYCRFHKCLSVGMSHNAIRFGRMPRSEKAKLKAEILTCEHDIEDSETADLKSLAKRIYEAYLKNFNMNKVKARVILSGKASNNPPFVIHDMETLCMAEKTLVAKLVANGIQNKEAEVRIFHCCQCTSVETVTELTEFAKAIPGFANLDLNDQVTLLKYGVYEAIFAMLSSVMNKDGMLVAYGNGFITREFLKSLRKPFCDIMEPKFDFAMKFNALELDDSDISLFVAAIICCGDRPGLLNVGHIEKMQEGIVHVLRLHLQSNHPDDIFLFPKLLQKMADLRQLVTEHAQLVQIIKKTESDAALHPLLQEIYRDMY

Row | Structure (SMILES) | AC50 | outcome
46 | O=C(O)c1cc(I)cc(I)c1I | 17.3 µM (active) | 
47 | C=CCCl |  | inactive
48 | COCCl |  | inactive
49 | COc1ccc(N)cc1 |  | inactive
50 | CC1(C)[C@H](/C=C2\CCSC2=O)[C@@H]1C(=O)OCc1coc(Cc2ccccc2)c1 |  | inactive
51 | Nc1cccnc1 |  | inactive
52 | N#CCC#N |  | inactive
53 | C=CCN=C=S |  | inactive
54 | Brc1ccc(Br)cc1 |  | inactive
55 | C[CH2][Hg][S]c1ccccc1C(=O)O |  | inactive
56 | O=S(=O)(F)C(F)(F)C(F)(F)C(F)(F)C(F)(F)F |  | inactive
57 | CCOC(=O)OC1=C(c2cc(C)ccc2C)C(=O)NC12CCC(OC)CC2 (configuration not stated) |  | inactive
58 | O=C(CCl)Nc1ccccc1 |  | inactive
59 | C[C@H]1C(=O)O[C@@H]2CCN3CC=C(COC(=O)[C@](C)(O)[C@]1(C)O)[C@H]23 |  | inactive
60 | COC(=O)c1cc(Oc2ccc(Cl)cc2Cl)ccc1[N+](=O)[O-] |  | inactive
61 | Clc1cc(C(Cl)(Cl)Cl)cnc1Cl |  | inactive
62 | N#Cc1ccccc1Cl |  | inactive
63 | C#CCO |  | inactive
64 | C=CC(=O)OCC(COC(=O)C=C)(COC(=O)C=C)COC(=O)C=C | 100 µM (active) | 

Row | Structure (SMILES) | AC50 | outcome
65 | CCCCOC(C)=O |  | inactive
66 | N#Cc1ccncc1 |  | inactive
67 | OC[P+](CO)(CO)CO |  | inactive
68 | N#CCCC(Br)(C#N)CBr (configuration not stated) |  | inactive
69 | c1csc(-c2ccc(-c3cccs3)s2)c1 |  | inactive
70 | C=CC(=O)[O][Sn]([CH2]CCC)([CH2]CCC)[CH2]CCC | 0.599 µM (active) | 
71 | O=C1C=CC(=O)c2ccccc21 |  | inactive
72 | CN(C)c1ccc(N=O)cc1 |  | inactive
73 | CCCCCCCCCCCCCCC(Br)C(=O)O (configuration not stated) | 1.44 µM (active) | 
74 | O=S1(=O)OC(c2cc(Br)c(O)c(Br)c2)(c2cc(Br)c(O)c(Br)c2)c2ccccc21 |  | inactive
75 | Cc1ccccc1OP(=O)(Oc1ccccc1)Oc1ccccc1 |  | inactive
76 | Brc1c(Br)c(Br)c(Oc2c(Br)c(Br)c(Br)c(Br)c2Br)c(Br)c1Br |  | inactive
77 | COP(=S)(OC)Oc1cc(Cl)c(I)cc1Cl | 38 µM (active) | 
78 | O=C1c2ccccc2C(=O)C1C(=O)C(c1ccccc1)c1ccc(Cl)cc1 (configuration not stated) |  | inactive
79 | c1cc[c]([Sb]([c]2ccccc2)[c]2ccccc2)cc1 |  | inactive
80 | COc1ccc([N+](=O)[O-])cc1O |  | inactive
81 | O=C(Nc1ccc(Br)cc1)c1cc(Br)cc(Br)c1O | 4.97 µM (active) | 
82 | CCCCCCCCCCCCN(C)C |  | inactive
